Results taken from PubChem BioAssay (NCATS).
Results filed as inconclusive are left out. A call without a number means that no potency is given here. Values without a mark were called inactive. Active and inactive are the calls of the source. Unless noted, the call rests on the fitted dose curve.

How the values were obtained:
[1] = qHTS for Inhibitors of the Functional Ribonucleoprotein Complex (vRNP) of Lassa (LASV) Arenavirus: LASV Primary Screen - GLuc reporter signal (AID 1347082; calls by dose curve; tested in HEK293 reporter line; further: nearly all actives have a fitted effect of over 60% in size; on activity change, negative = inhibition: series mostly up to about 57 µM)
[2] = qHTS for Inhibitors of the Functional Ribonucleoprotein Complex (vRNP) of Lassa (LASV) Arenavirus: Viability assay - alamar blue signal for LASV Primary Screen (AID 1347083; calls by dose curve; tested in HEK293 reporter line; further: nearly all actives have a fitted effect of over 80% in size; on activity change, negative = reduced viability: series mostly up to about 57 µM)
[3] = qHTS for Inhibitors of the Functional Ribonucleoprotein Complex (vRNP) of Lymphocytic Choriomeningitis Arenaviruses (LCMV): Viability assay - alamar blue signal for LCMV Primary Screen (AID 1347085; calls by dose curve; tested in HEK293 reporter line; further: nearly all actives have a fitted effect of over 80% in size; on activity change, negative = lower viability: series mostly up to about 57 µM)
[4] = molecular target: Nucleoprotein (Lymphocytic choriomeningitis virus (strain Armstrong)) (UniProt P09992); assay: qHTS for Inhibitors of the Functional Ribonucleoprotein Complex (vRNP) of Lymphocytic Choriomeningitis Arenaviruses (LCMV): LCMV Primary Screen - GLuc reporter signal (AID 1347086); further: nearly all actives have a fitted effect of over 70% in size; on activity change, negative = inhibition: series mostly up to about 57 µM
Nucleoprotein (Lymphocytic choriomeningitis virus (strain Armstrong)), sequence (P09992 whole entry, looked up): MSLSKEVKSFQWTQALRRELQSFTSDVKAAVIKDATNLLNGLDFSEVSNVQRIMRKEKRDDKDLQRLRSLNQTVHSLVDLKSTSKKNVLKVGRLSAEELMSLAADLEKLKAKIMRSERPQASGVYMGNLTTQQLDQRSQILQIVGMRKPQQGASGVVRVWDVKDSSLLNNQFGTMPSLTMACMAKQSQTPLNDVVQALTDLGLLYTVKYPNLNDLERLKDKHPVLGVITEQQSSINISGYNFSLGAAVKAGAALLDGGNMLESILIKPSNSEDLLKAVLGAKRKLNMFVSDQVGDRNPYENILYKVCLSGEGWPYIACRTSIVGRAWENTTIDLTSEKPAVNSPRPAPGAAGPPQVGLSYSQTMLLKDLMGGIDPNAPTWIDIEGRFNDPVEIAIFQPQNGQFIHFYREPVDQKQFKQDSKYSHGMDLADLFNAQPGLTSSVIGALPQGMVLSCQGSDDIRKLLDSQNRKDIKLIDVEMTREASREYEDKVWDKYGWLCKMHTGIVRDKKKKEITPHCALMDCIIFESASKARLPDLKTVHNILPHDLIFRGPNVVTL
Potency means the concentration at half of the fitted maximal effect.

SMILES | Potency [1] | Potency [2] | Potency [3] | Potency [4] | activity change, negative = inhibition [1] | activity change, negative = reduced viability [2] | activity change, negative = lower viability [3] | activity change, negative = inhibition [4]
CC1C(c2ccccc2)OC(=O)N1C (stereo not given) | inactive | inactive | inactive | inactive |  |  |  | 
C=C1[C@H](n2cnc3c(=O)[nH]c(N)nc32)C[C@H](O)[C@H]1CO | inactive | inactive | inactive | inactive |  |  |  | 
CC[C@H]1OC(=O)[C@H](C)[C@@H](O[C@H]2C[C@@](C)(OC)[C@@H](O)[C@H](C)O2)[C@H](C)[C@@H](O[C@@H]2O[C@@H](C)C[C@H](N(C)C)[C@@H]2O)[C@](C)(O)C[C@@H](C)C(=O)[C@H](C)[C@@H](O)[C@]1(C)O | inactive | inactive | inactive | inactive |  |  |  | 
O=C(O)C=Cc1ccc(Cn2ccnc2)cc1 | inactive | inactive | inactive | inactive |  |  |  | 
C=CCCCCCCCCCCCC(O)CC(O)COC(C)=O (stereo not given) | inactive | inactive | inactive | inactive |  |  |  | 
CC/C=C\CC1=C(C)CCC1=O | inactive | inactive | inactive | inactive |  |  |  | 
O=c1ccc2cc3ccoc3cc2o1 | inactive | inactive | inactive | inactive |  |  |  | 
O=C(OCC#CCSc1nnc(-c2cccc3ccccc23)o1)c1cc2ccccc2s1 | inactive | inactive | inactive | inactive |  |  |  | 
C=C1[C@H]2C[C@H]3[C@H]4N5C[C@]6(C)CCC[C@]47[C@H]([C@H]2O)[C@]3(C[C@]5(O)[C@H]67)[C@@H]1O | inactive | inactive | inactive | inactive |  |  |  | 
CCOc1c2ccoc2nc2c(OC)c(OC)ccc12 | inactive | inactive | inactive | inactive |  |  |  | 
COc1cc2c(c3oc(-c4ccccc4)cc(=O)c13)C=CC(C)(C)O2 | inactive | inactive | inactive | inactive |  |  |  | 
C[C@]12CCC3C(CC[C@H]4C[C@H](O)CC[C@]34C)C1C[C@H](O)[C@@H]2O (stereo not given in full) | inactive | inactive | inactive | inactive |  |  |  | 
CC(C)(O)[C@@H]1Cc2c(ccc3ccc(=O)oc23)O1 | inactive | inactive | inactive | inactive |  |  |  | 
CCCCCCC(=O)OCC | inactive | inactive | inactive | inactive |  |  |  | 
CC(=O)O[C@]1(C(C)=O)CC[C@@H]2[C@@H]3C[C@H](C)C4=CC(=O)CC[C@]4(C)[C@H]3CC[C@@]21C | inactive | inactive | inactive | inactive |  |  |  | 
CSc1c(Cl)c(Cl)c(Cl)c(Cl)c1Cl | inactive | inactive | inactive | inactive |  |  |  | 
C/C=C(/C)C(=O)O[C@@H]1c2cc3c(c4c2[C@@]2(CO4)C(=O)C(OC)=C(OC)C=C2C[C@@H](C)[C@H]1C)OCO3 | inactive | inactive | inactive | inactive |  |  |  | 
CN1CCC[C@H]1CCO[C@](C)(c1ccccc1)c1ccc(Cl)cc1 | inactive | inactive | inactive | inactive |  |  |  | 
CCCCCCCCCOC(C)=O | inactive | inactive | inactive | inactive |  |  |  | 
CCC(CC)C(=O)O | inactive | inactive | inactive | inactive |  |  |  | 

SMILES | Potency [1] | Potency [2] | Potency [3] | Potency [4] | activity change, negative = inhibition [1] | activity change, negative = reduced viability [2] | activity change, negative = lower viability [3] | activity change, negative = inhibition [4]
CC12CCC(=O)C=C1C(F)CC1C2C(O)CC2(C)C1CCC2(O)C(=O)CO (stereo not given) | inactive | inactive | inactive | inactive |  |  |  | 
C=C1C[C@H](O)[C@@H]2[C@H](OC(=O)[C@H]2C)[C@H]2[C@H](C)[C@@H](O)C[C@@H]12 | inactive | inactive | inactive | inactive |  |  |  | 
COc1cc2c(cc1OC)OC(C)(C)C=C2 | inactive | inactive | inactive | inactive |  |  |  | 
CCC1CCC(=O)O1 (stereo not given) | inactive | inactive | inactive | inactive |  |  |  | 
CCCCCCC(CO)CCCC (stereo not given) | inactive | inactive | inactive | inactive |  |  |  | 
CC(C)CNC(=O)/C=C/C=C/CCCC/C=C/c1ccc2c(c1)OCO2 | inactive | inactive | inactive | inactive |  |  |  | 
CC(=O)NCC(=O)N1[C@H]2CC[C@H]1c1cc(Nc3ncc(C(F)(F)F)c(NC4CCC4)n3)ccc12 | inactive | 3.43 µM (active) | 9.68 µM (active) | inactive |  |  |  | 
CC(=O)O[C@@H]1CC2C(C)(C)C(=O)C=C[C@]2(C)C2CC[C@]3(C)C(=CC[C@H]3C3CO[C@@H](C(C)(C)O)[C@H](O)C3)[C@@]21C (stereo not given in full) | inactive | inactive | inactive | inactive |  |  |  | 
COc1ccc(/C=C/C(=O)O)cc1 | inactive | inactive | inactive | inactive |  |  |  | 
CC(C)(C)[N+]([O-])=Cc1ccc(S(=O)(=O)O)cc1S(=O)(=O)O | inactive | inactive | inactive | inactive |  |  |  | 
C=C(C)[C@]12C[C@@H](C)[C@@]34O[C@](Cc5ccccc5)(O[C@@H]1[C@@H]3C=C(COC(=O)Cc1ccc(O)c(OC)c1)C[C@]1(O)C(=O)C(C)=C[C@@H]41)O2 | inactive | inactive | inactive | inactive |  |  |  | 
CC(C)C1Oc2cc3oc(=O)ccc3cc2C1=O (stereo not given) | inactive | inactive | inactive | inactive |  |  |  | 
C/C=C(\C)C(=O)O[C@H]1C[C@@]2(C)CCC(C(C)C)C2(O)CC[C@@]1(C)O (stereo not given in full) | inactive | inactive | inactive | inactive |  |  |  | 
COc1ccc2c(Oc3ccc(NC(=O)c4c(C)n(CC(C)(C)O)n(-c5ccccc5)c4=O)nc3)ccnc2c1 | inactive | inactive | inactive | inactive |  |  |  | 
CCCCCCCCCC(=O)OCC | inactive | inactive | inactive | inactive |  |  |  | 
CCCCCCCCCCCCCCCC(=O)OC(CO)CO | inactive | inactive | inactive | inactive |  |  |  | 
CCCCC/C=C\C/C=C\C/C=C\C=C\C(O)CCCC(=O)O (stereo not given) |  |  |  |  | -8.78% [at 0.757 µM] | 7.65% [at 0.757 µM] | 16.2% [at 0.757 µM] | -6.07% [at 0.757 µM]
C[C@@H]1[C@H](C)CC[C@]2(C(=O)O)CC[C@]3(C)C(=CC[C@@H]4[C@@]5(C)C[C@@H](O)[C@H](O)[C@@](C)(CO)[C@H]5CC[C@]43C)[C@@H]12 | inactive | inactive | inactive | inactive |  |  |  | 
COC1=CC(=O)[C@@]2([C@@H]1O)[C@@H](Cl)C[C@]13C(OC)=C(OC)C(=O)C[C@]21CCN3C | inactive | inactive | inactive | inactive |  |  |  | 
C[C@@H](O)CCCCn1c(=O)c2c(ncn2C)n(C)c1=O | inactive | inactive | inactive | inactive |  |  |  | 

SMILES | Potency [1] | Potency [2] | Potency [3] | Potency [4] | activity change, negative = inhibition [1] | activity change, negative = reduced viability [2] | activity change, negative = lower viability [3] | activity change, negative = inhibition [4]
O=C(O)[C@H]1O[C@H](Oc2cc3oc(-c4ccccc4)cc(=O)c3c(O)c2O)[C@H](O)[C@@H](O)[C@H]1O | inactive | inactive | inactive | inactive |  |  |  | 
CCCCC=O | inactive | inactive | inactive | inactive |  |  |  | 
COc1cc2c(c(OC)c1OC)-c1c(cc(OC)c(OC)c1OC)C[C@](C)(O)[C@@H](C)C2 | inactive | inactive | inactive | inactive |  |  |  | 
CC(O)CC(=O)O (stereo not given) | inactive | inactive | inactive | inactive |  |  |  | 
O=C(O)C1=CO[C@@H](O[C@@H]2O[C@H](CO)[C@H](O)[C@H](O)[C@H]2O)[C@@H]2C(CO)=CC[C@H]12 | inactive | inactive | inactive | inactive |  |  |  | 
CCN1C[C@]2(C)CCC(OC)[C@@]34C5C[C@@H]6CC[C@@](O)(C5C(=O)O6)[C@@H](C(O)C23)[C@@H]14 (stereo not given in full) | inactive | inactive | inactive | inactive |  |  |  | 
C=C(C)C1CCC(C)(O)CC1 (stereo not given) | inactive | inactive | inactive | inactive |  |  |  | 
CC1(C)CCC[C@@](C)([C@H]2CC[C@]3(C)[C@@H]2[C@H](O)CC2[C@@]4(C)CC[C@H](O)C(C)(C)[C@@H]4[C@@H](O)C[C@]23C)O1 (stereo not given in full) | inactive | inactive | inactive | inactive |  |  |  | 
O=C(/C=C/c1ccccc1)OC/C=C/c1ccccc1 | inactive | inactive | inactive | inactive |  |  |  | 
O=C1N[C@@H](Cc2c[nH]c3ccccc23)C(=O)N[C@H]1Cc1c[nH]c2ccccc12 | inactive | inactive | inactive | inactive |  |  |  | 
O=CCCc1ccccc1 | inactive | inactive | inactive | inactive |  |  |  | 
CC(C)(O)c1cc2nc(-c3cnc(N)nc3)nc(N3CCOCC3)c2s1 | 385 nM (active) | 0.193 µM (active) | 0.769 µM (active) | 611 nM (active) |  |  |  | 
CCC(C)(O)C(=O)N[C@H]1CCCN1C(=O)/C=C/c1ccccc1 (stereo not given in full) | inactive | inactive | inactive | inactive |  |  |  | 
CCCCCCCCOC(C)=O | inactive | inactive | inactive | inactive |  |  |  | 
C=C(C)C(O)COc1c2occc2c(OC)c2ccc(=O)oc12 (stereo not given) | inactive | inactive | inactive | inactive |  |  |  | 
C/C=C(/C)C(=O)O[C@H]1CC(C)=CC(=O)[C@@]2(C)CC[C@@](O)(C(C)C)[C@H]12 | inactive | inactive | inactive | inactive |  |  |  | 
CC/C=C\C/C=C\C/C=C\C/C=C\C=C\C(O)CCCC(=O)O (stereo not given) |  |  |  |  | 1.12% [at 0.757 µM] | 9.64% [at 0.757 µM] | 6.07% [at 0.757 µM] | 1.64% [at 0.757 µM]
COc1ccc(C2CC(=O)c3c(O)cc(O)cc3O2)c(CC=C(C)C)c1OC (stereo not given) | inactive | inactive | inactive | inactive |  |  |  | 
C[C@@H]1C2C[C@@]34COC(=O)C3=CC=C[C@H]4[C@@]13C[C@H](c1ccoc1)O[C@@H]3O2 | inactive | inactive | inactive | inactive |  |  |  | 
Cn1c2ccccc2c(=O)c2c(O)cccc21 | inactive | inactive | inactive | inactive |  |  |  | 
